Assay results taken from PubChem BioAssay AID760 (NMMLSC, 2007).
Screen size: about 190,000 compounds; about 360 (0.19%) were called active. Not shown: some 2% with an inconclusive outcome.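 The calls were made as follows: active = GTP binding activity at least 20 points away from 100%, either lowered or raised; inconclusive = signal likely due to the compound's own green fluorescence; inactive = the rest.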 Many of the other results were omitted from the sample, so actives are more common in it than they were.

Each molecule was assayed against Ras-related protein Rab-2A (Canis lupus familiaris) (UniProt P61105) (assay: modulators of GTP binding to Rab2A wildtype, primary screen, biochemical, dog, bead-based flow cytometry, multiplex (AID 760;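 also: 0% = beads with excess unlabeled GTP and 100% = no-compound control corrected for plate trend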)). Conditions: GST-Rab2 wt beads, Bodipy-GTP binding, at 10 µM.
For Cc1ccc(CN2CCC(N3CCC(C(=O)NCC4CCCO4)CC3)CC2)o1 (centres undefined), the GTP binding activity was 97% (inactive).
Cc1ccnc(NC(=O)CCCOc2ccccc2)c1 was tested, and the GTP binding activity was 97% (inactive).
In the case of CCOC(=O)c1nc(Nc2ccc(C(=O)OC)cc2)c2ccccc2n1, the GTP binding activity is reported as 77% (active).
For Cn1nnnc1SCC(=O)Nc1nc2ccccc2s1, the GTP binding activity was 97% (inactive).
In the case of Cc1ccc(SC(CC(=O)c2ccc(C(C)(C)C)cc2)C(=O)O)cc1 (centres undefined), the GTP binding activity is reported as 78% (active).
With Cc1noc(C)c1S(=O)(=O)Nc1ccc(C(=O)N2CCN(c3ccc(F)cc3)CC2)cc1 the GTP binding activity was 96% (inactive).
With CCOC(=O)c1sc(NC(=O)c2cc(S(=O)(=O)N3CCOCC3)ccc2C)nc1C the GTP binding activity was 98% (inactive).
For CCOC(=O)c1sc(NC(=O)CSc2nc(O)c(Cc3ccccc3)c(=O)[nH]2)nc1C, the GTP binding activity was 93% (inactive).
With CC(=O)NC1C(OCc2ccccc2)OC(COC(C)=O)C(OC(C)=O)C1OC(C)=O (centres undefined) the GTP binding activity was 100% (inactive).
O=c1c(-c2ccccc2)cnc2n1CCS2 was tested, and the GTP binding activity was 96% (inactive).
In the case of O=C(COC(=O)C12CC3CC(CC(O)(C3)C1)C2)NC12CC3CC(CC(C3)C1)C2, the GTP binding activity is reported as 100% (inactive).
In the case of O=C(OCC1O[C@@H](OC(=O)c2cc(O)c(O)c(O)c2)[C@@H](OC(=O)c2cc(O)c(O)c(O)c2)[C@@H](OC(=O)c2cc(O)c(O)c(O)c2)[C@@H]1OC(=O)c1cc(O)c(O)c(O)c1)c1cc(O)c(O)c(O)c1 (some centres undefined), the GTP binding activity is reported as 79% (active).
With CNC(=S)N1CCC(NC(=O)C(Cc2ccc(F)cc2)NC(C)=O)CC1 (centres undefined) the GTP binding activity was 99% (inactive).
With CC(C)=CCN1CCN(Cc2ccc(Oc3ncccn3)cc2)CC1CCO (centres undefined) the GTP binding activity was 100% (inactive).
With COc1ccc(NC(=S)NCCN2CCC(C)CC2)cc1 the GTP binding activity was 100% (inactive).
With CCO/C=C1\C(=O)N(c2ccc(OCC)cc2)C(=O)c2ccccc21 the GTP binding activity was 93% (inactive).
With O=C(COc1cccc2ccccc12)Nc1cc(S(=O)(=O)N2CCOCC2)ccc1N1CCOCC1 the GTP binding activity was 98% (inactive).
With N#C/C(=C\c1ccc(-c2cccc([N+](=O)[O-])c2)o1)C(=O)NCCN1CCOCC1 the GTP binding activity was 92% (inactive).
COc1ncnc2sc3c(c12)CCCC3 was tested, and the GTP binding activity was 102% (inactive).
For COc1ccc(-c2nn(-c3ccccc3)cc2CN2CCCO2)c(F)c1, the GTP binding activity was 100% (inactive).
N=C1C(c2nc3ccccc3[nH]2)=C(O)CN1NC(=O)c1c[nH]c2ccccc12 was tested, and the GTP binding activity was 96% (inactive).
With O=C1CCC(=O)N1c1ccc(NCCc2ccccc2F)c([N+](=O)[O-])c1 the GTP binding activity was 101% (inactive).
COc1ccc(C(=O)OCC(=O)NCC2CCCO2)cc1[N+](=O)[O-] (centres undefined) was tested, and the GTP binding activity was 93% (inactive).
For O=C(CCC(=O)N1CCCC1)Nc1ccc([N+](=O)[O-])cc1, the GTP binding activity was 101% (inactive).
